{"source": "ChEMBL document CHEMBL3988442", "about": "“University of Dundee, Small-Polar-MMV Screening Library” (2021)", "note": "About 1,200 (3.2%) of roughly 38,000 compounds showed an effect of 50% or more. The median lay at about -58%. The sample holds strong results, similar compounds and a random draw of the others, so the mix is not that of the screen."}
{"test_system": "Plasmodium falciparum", "assay": "Calibr Malaria Delayed Death Assay SOP", "type": "functional, organism-based", "parameters": "scale not given: in the data most compounds retested in dose-response had high values", "conditions": "concentration 4.99e-06 (unit not given; other assays of the set use mol/L)", "units": {"Percent Effect": "%"}}
{"compound": "Nc1nccc(N2CCC(c3cc(Cc4ccccc4)n[nH]3)CC2)n1", "Percent Effect": 35.49}
{"compound": "O=S(=O)(NCC(c1ccsc1)N1CCCCCC1)c1cccs1", "note": "(stereo not drawn)", "Percent Effect": 84.95}
{"compound": "Fc1ccccc1CN1CCCN(c2ncnc3[nH]ccc23)CC1", "Percent Effect": -95.46}
{"compound": "Cc1ccnc(NC(=O)c2ccc(Br)o2)c1", "Percent Effect": -122.7}
{"compound": "O=C(NCCc1ccncc1)c1ccc(S(=O)(=O)NC2CCC2)cc1", "Percent Effect": -25}
{"compound": "NC(=O)COc1ccc(CN2CCNC(C(=O)NC3CC3)C2)cc1Cl", "note": "(stereo not drawn)", "Percent Effect": -16.07}
{"compound": "CNS(=O)(=O)c1cccc(C(C)NCc2cccc(O)c2)c1", "note": "(stereo not drawn)", "Percent Effect": 1.026}
{"compound": "COc1cc2c(cc1CNC(=O)C(C)n1ccnc1C(C)C)OCCO2", "note": "(stereo not drawn)", "Percent Effect": 8.922}
{"compound": "Cc1cc(C)n(CC(C)NC(=O)C2(c3ccc(F)cc3)CC2)n1", "note": "(stereo not drawn)", "Percent Effect": -52.55}
{"compound": "COc1ccc2c(c1)OCC(CNC(=O)c1ccc3[nH]nnc3c1)C2", "note": "(stereo not drawn)", "Percent Effect": -64.67}
{"compound": "CN(C)C1CCN(c2cc(-c3ccccc3)nc3ccnn23)C1", "note": "(stereo not drawn)", "Percent Effect": 51.07}
{"compound": "Cc1nc(NCc2coc(-c3ccccc3)n2)cc(C2CCNCC2)n1", "Percent Effect": -7.041}
{"compound": "CN1CCOC(CNCc2cccc(OC(F)(F)F)c2)C1", "note": "(stereo not drawn)", "Percent Effect": 1.205}
{"compound": "O=C1CCSCC(C(=O)N2CCC(O)CC2)N1", "note": "(stereo not drawn)", "Percent Effect": -111.3}
{"compound": "Cc1ccc(O)c(CNC2CCc3nc(C)nn3C2)n1", "note": "(stereo not drawn)", "Percent Effect": -50.72}
{"compound": "CCOC(=O)C1(CCOC)CCN(Cc2nccn2CC)CC1", "Percent Effect": -18.48}
{"compound": "O=C(c1scc2c1OCCO2)N1CCOC(Cc2ccc(F)cc2)C1", "note": "(stereo not drawn)", "Percent Effect": -16.04}
{"compound": "CCc1cc(CN(C)C(=O)c2cnc3c(c2)nc(N)n3CC)on1", "Percent Effect": -104.3}
{"compound": "O=C(CCc1nnc2ccccn2c1=O)NCc1cccnc1", "Percent Effect": -35.93}
{"compound": "Cn1cc(CNCCc2cccnc2)c(-c2cccnc2)n1", "Percent Effect": -43.46}
{"compound": "FC(F)Oc1ccccc1CN1CCCC(c2nccn2CC2CC2)C1", "note": "(stereo not drawn)", "Percent Effect": 86.3}
{"compound": "CCOCc1nc2c(c(N(C)Cc3ccsc3)n1)CCNCC2", "Percent Effect": 63.06}
{"compound": "Cc1ccc(N2N=C(C(=O)O)S(=O)(=O)c3cccnc32)cc1", "Percent Effect": -91.48}
{"compound": "CCOC(=O)N1CCC2(CCCN(C3CCOCC3)C2=O)C1", "note": "(stereo not drawn)", "Percent Effect": -44.33}
{"compound": "Cc1cccc(NC(=O)C2CSc3ncc(C)c(=O)n3C2)n1", "note": "(stereo not drawn)", "Percent Effect": -106.9}
{"compound": "COc1ccc2c(C)c(C(=O)NCCCc3csc(N)n3)oc2c1", "Percent Effect": -56.16}
{"compound": "O=C1CC(c2ccccc2)c2cnn(C3CCCC3)c2N1", "note": "(stereo not drawn)", "Percent Effect": -174.4}
{"compound": "C[C@@H]1CN(CCC(=O)NCc2ccccc2Cl)C[C@@]1(O)C1CC1", "Percent Effect": 46.32}
{"compound": "O[C@H]1CC[C@@H](Cc2cc(-c3ccccc3)on2)O[C@@H]1CNCC1CC1", "Percent Effect": 37.66}
{"compound": "O=C(c1ccc(S(=O)(=O)NCc2ccon2)cc1)N1CCOCC1", "Percent Effect": -26.34}
{"compound": "Cc1nc(COC[C@@]23CCC[C@@H]2CN(Cc2nccs2)C3)cs1.O=C(O)C(F)(F)F", "Percent Effect": -17.19}
{"compound": "CN(C)[C@@H]1CCN(c2ncccn2)[C@H]1Cc1ccncc1.O=C(O)C(F)(F)F.O=C(O)C(F)(F)F", "Percent Effect": -10.95}
{"compound": "Cc1nc(N2CCCC2)nc2c1CCN(C(=O)N(C)C)CC2", "Percent Effect": -58.26}
{"compound": "CN(C)CC1CSCCCN1S(=O)(=O)Cc1cccc(F)c1", "note": "(stereo not drawn)", "Percent Effect": 58.19}
{"compound": "CN(C)c1ncc(CNC(=O)Nc2ccc(C(F)(F)F)cc2)n1C", "Percent Effect": 68.14}
{"compound": "CNC(=O)[C@@H]1C[C@@H]2CCN(Cc3ccoc3)C[C@H]2O1", "Percent Effect": -25.74}
{"compound": "CCOc1cccc(NC(=O)c2cc[nH]n2)n1", "Percent Effect": -28.36}
{"compound": "CCc1ccc(C(=O)N2CCN(CC(O)CC)CC2)o1", "note": "(stereo not drawn)", "Percent Effect": -8.781}
{"compound": "O=C(CCN1CCCC1c1cccc2c1OCCO2)N1CCCCC1", "note": "(stereo not drawn)", "Percent Effect": 72.46}
{"compound": "Cc1ccc(C(=O)N2CC[C@@]3(O)CCCC[C@H]3C2)cc1", "Percent Effect": -98.64}
{"compound": "CC1CN(C(=O)Nc2cc(C(F)(F)F)c[nH]c2=O)CC(C)(C)O1", "note": "(stereo not drawn)", "Percent Effect": -36.51}
{"compound": "CN1CCc2c1nc1c(c2N)CCC1", "Percent Effect": -63.1}
{"compound": "CC1CCN(CCCNS(=O)(=O)c2cccc(F)c2)CC1.Cl", "Percent Effect": 53.06}
{"compound": "O=C(NCCOc1ccc(Cl)cn1)Nc1nccs1", "Percent Effect": -1.653}
{"compound": "Cc1ccc(C(F)(F)F)cc1NC(=O)C1CCCN1", "note": "(stereo not drawn)", "Percent Effect": -141.5}
{"compound": "FC1(F)CCNCC12CCN(c1ncccn1)C2", "note": "(stereo not drawn)", "Percent Effect": 17.29}
{"compound": "Cc1cnccc1CN1CC[C@@](C)(O)[C@H](Oc2cccc(F)c2)C1", "Percent Effect": 38.73}
{"compound": "C[C@@H](O)CNC(=O)c1nc(Cc2c(Cl)cccc2Cl)no1", "Percent Effect": -61.62}
{"compound": "O=C(O)C(F)(F)F.O=C(c1c[nH]cn1)N1CCC(F)(F)C2(CCN(c3cccc(F)c3)C2)C1", "note": "(stereo not drawn)", "Percent Effect": 85.76}
{"compound": "Cc1nnc(NCC2(c3ccccc3)CCOCC2)c(C#N)c1C", "Percent Effect": 3.02}
{"compound": "Cn1ncc2c(NC3CCCN(C(=O)C4CC4)C3)nc(C(C)(C)C)nc21", "note": "(stereo not drawn)", "Percent Effect": -80.8}
{"compound": "COCCN(CCOC)Cc1c(C)nc2ccccc2c1O", "Percent Effect": -60.42}
{"compound": "CC(C)[C@H](N)c1nnc(SCC(=O)Nc2ccc(Br)cc2)o1.Cl", "Percent Effect": -137.1}
{"compound": "O=C(O)C(F)(F)F.c1ccc(NC[C@@H]2CCC[C@@H]3CN(Cc4nccs4)C[C@@H]32)nc1", "Percent Effect": 55.03}
{"compound": "CC(CN1CCOCC1)NC(=O)NCCc1ccc(Cl)s1", "note": "(stereo not drawn)", "Percent Effect": -56.29}
{"compound": "CCc1nc(CN(C)CC(=O)OC(C)(C)C)cs1", "Percent Effect": -47.19}
{"compound": "CC(c1cc(F)ccc1F)N1CCN(Cc2nccn2C)CC1", "note": "(stereo not drawn)", "Percent Effect": -48.8}
{"compound": "CN1CCC(c2cccc(Cc3ccccc3)n2)CC1", "Percent Effect": -0.8146}
